“And” between values parts separate entries of the source, which are not always exact repeats. Equal entries are not always repeated. Inconclusive results are not listed. Some structures have more than one record in an assay (separate samples or runs), and their calls can disagree. The source made the active and inactive calls. The calls were made as follows, unless noted: active = hit-call score of the fitted dose curve at least 0.9, where 1 is the maximum; inactive = score below 0.9.

This is an account of results in PubChem BioAssay (EPA / NIEHS).

Assay [1] deals with Retinoic acid receptor RXR-alpha (Homo sapiens) (UniProt P19793). Briefly: ATG_RXRa_TRANS: Attagene TRANS-FACTORIAL HepG2 Assay for human Retinoid X Receptor alpha (RXRa) (AID 2283012; active = hit-call score of the fitted dose curve at least 0.9, where 1 is the maximum). The procedure, abridged: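 Measures exogenous chimeric NR-GAL4 activity in transfected HepG2 liver cells after 24 h of dosing. Induced reporter mRNA was detected by RT-PCR with capillary electrophoresis, and gain of signal was analysed against DMSO.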

Assay [2] deals with human Thyroid Receptor alpha (THRa1), THRA (gene 7067) (UniProt P10827). Briefly: ATG_THRa1_TRANS: Attagene TRANS-FACTORIAL HepG2 Assay for human Thyroid Receptor alpha (THRa1) (AID 2283014; active = hit-call score of the fitted dose curve at least 0.9, where 1 is the maximum). Summed up:
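Transcripts from GAL4-UAS-driven reporters, measured after 24 h compound exposure by RT-PCR plus capillary electrophoresis of 6-FAM-labeled fragments, were fitted for gain of signal relative to DMSO. Cells: transiently transfected HepG2 expressing NR-Gal4 chimeras.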

Read-out in assay [3]: E-selectin (Homo sapiens) (UniProt P16581)
Description: BSK_3C_Eselectin: BioMAP Diversity Plus: 3C Assay for Eselectin Biomarker Activity (AID 2283015).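 As to outcome: cell surface E-selectin protein quantified by ELISA 24 h after dosing.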 The note with it: primary human endothelial cells (HUVEC); actives raise or lower the signal. The procedure, abridged: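 E-selectin ELISA readout, fitted bidirectionally relative to DMSO, taken 24 h post-dosing in HUVEC cultures of the 3C system. Overt cytotoxicity tracked with sulforhodamine B staining of parallel wells.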

Read-out in assay [4]: Interleukin-1 alpha (IL1a), IL1A (gene 3552)
Description: BSK_BE3C_IL1a: BioMAP Diversity Plus: BE3C Assay for Interleukin-1 alpha (IL1a) Biomarker Activity (AID 2283016). To be noted: primary human bronchial epithelial cells; actives raise or lower the signal. Summed up:
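Signal from IL-1a ELISA, taken 24 h after chemical dosing of human bronchial epithelial cells, is compared with DMSO as baseline using bidirectional curve fitting.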

Read-out in assay [5]: Monocyte Chemoattractant Protein-1 (MCP1), CCL2 (gene 6347)
Description: BSK_3C_MCP1: BioMAP Diversity Plus: 3C Assay for Monocyte Chemoattractant Protein-1 (MCP1) Biomarker Activity (AID 2283017). To be noted: primary human endothelial cells (HUVEC); actives raise or lower the signal. Summed up:
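MCP-1 was measured by ELISA 24 h after dosing in primary HUVEC 3C cultures and fitted in both directions relative to DMSO; cytotoxicity was checked by SRB total-protein staining in parallel wells.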

Read-out in assay [6]: Monocyte Chemoattractant Protein-1 (MCP1), CCL2 (gene 6347)
Description: BSK_4H_MCP1: BioMAP Diversity Plus: 4H Assay for Monocyte Chemoattractant Protein-1 (MCP1) Biomarker Activity (AID 2283018). To be noted: primary human endothelial cells (HUVEC); actives raise or lower the signal. Summed up:
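Endothelial cells from umbilical vein were treated with test chemical, then after 24 h MCP-1 levels were quantified by ELISA; endpoint values came from bidirectional fitting with DMSO as baseline of activity.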

Read-out in assay [7]: Interleukin-8 (IL8), CXCL8 (gene 3576)
Briefly: BSK_3C_IL8: BioMAP Diversity Plus: 3C Assay for Interleukin-8 (IL8) Biomarker Activity (AID 2283020). The note with it: primary human endothelial cells (HUVEC); actives raise or lower the signal. Summed up:
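Endothelial primary cells of human umbilical vein origin are dosed with chemical; after 24 h the IL-8 biomarker is measured by ELISA, and concentration–response is fitted in both directions versus DMSO.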

Assay [8] concerns the target human Vitamin D Receptor (VDR), VDR (gene 7421) (UniProt P11473). Briefly: ATG_VDR_TRANS: Attagene TRANS-FACTORIAL HepG2 Assay for human Vitamin D Receptor (VDR) (AID 2283022; active = hit-call score of the fitted dose curve at least 0.9, where 1 is the maximum). The procedure, abridged:
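Transactivation by an exogenous VDR-Gal4 chimera in transiently transfected HepG2 cells was measured as reporter transcript level 24 hours after chemical treatment. RT-PCR products were analysed by capillary electrophoresis and fitted in the positive direction relative to DMSO.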

A short description of assay [9]: BSK_3C_SRB: Viability Assessment in the BioMAP Diversity Plus: 3C Assay (AID 2283023).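 Also: fitted both ways against DMSO so a hit may be signal rise or drop.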 To be noted: primary human endothelial cells (HUVEC). Summed up: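 Cytotoxicity readout in parallel HUVEC 3C cultures: after 24 h compound exposure, cells fixed with 10% TCA, stained with 0.1% SRB and read at 560 nm. Gain or loss relative to DMSO fitted.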
Read-out in assay [10]: Matrix Metallopeptidase 1 (MMP1), MMP1 (gene 4312)
Description: BSK_BE3C_MMP1: BioMAP Diversity Plus: BE3C Assay for Matrix Metallopeptidase 1 (MMP1) Biomarker Activity (AID 2283024). To be noted: primary human bronchial epithelial cells; actives raise or lower the signal. The procedure, abridged: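 MMP1 signal, measured by ELISA after a 24 h chemical exposure of human primary bronchial epithelial cells, is analysed with bidirectional fitting using DMSO as negative control.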

Assay [11] can be described thus: BSK_4H_SRB: Viability Assessment in the BioMAP Diversity Plus: 4H Assay (AID 2283027).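 Also: cells exposed to compound for 24 h before staining.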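 As to AC50: curves fitted both ways versus DMSO so AC50 may be loss or gain.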 To be noted: primary human endothelial cells (HUVEC). The procedure, abridged: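 Cytotoxicity read-out in primary human endothelial cells: after 24 h compound exposure, cells were TCA-fixed (10%), stained with 0.1% SRB and absorbance taken at 560 nm. Values fitted in both directions relative to DMSO.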

Assay [12] is described as follows: BSK_BE3C_SRB: Viability Assessment in the BioMAP Diversity Plus: BE3C Assay (AID 2283028).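 As to AC50: fitted both ways so AC50 may mark signal gain or loss versus DMSO.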 The note with it: primary human bronchial epithelial cells. The procedure, abridged: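 Cytotoxicity read-out: SRB (0.1%) staining of TCA-fixed (10%) human lung bronchial epithelial cells, absorbance 560 nm, 24 h post-dosing. Curves fitted both directions relative to DMSO.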

Read-out in assay [13]: Thrombomodulin, THBD (gene 7056)
Briefly: BSK_3C_Thrombomodulin: BioMAP Diversity Plus: 3C Assay for Thrombomodulin Biomarker Activity (AID 2283029). To be noted: primary human endothelial cells (HUVEC); actives raise or lower the signal. Summed up: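 Endothelial cells from umbilical vein are dosed with test chemical and incubated 24 h. Thrombomodulin is then quantified by ELISA, with DMSO serving as negative control and activity baseline.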

Read-out in assay [14]: Urokinase-type plasminogen activator receptor (uPAR), PLAUR (gene 5329)
Description: BSK_4H_uPAR: BioMAP Diversity Plus: 4H Assay for Urokinase-type plasminogen activator receptor (uPAR) Biomarker Activity (AID 2283030). To be noted: primary human endothelial cells (HUVEC); actives raise or lower the signal. The procedure, abridged:
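uPAR level read by ELISA on HUVEC cultures (BioMAP 4H) 24 h post-dosing, analyzed for gain or loss relative to DMSO. Parallel SRB staining assessed overt cytotoxicity.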

Assay [15] deals with human Retinoid X Receptor beta (RXRb), RXRB (gene 6257) (UniProt P28702). Briefly: ATG_RXRb_TRANS: Attagene TRANS-FACTORIAL HepG2 Assay for human Retinoid X Receptor beta (RXRb) (AID 2283013; active = hit-call score of the fitted dose curve at least 0.9, where 1 is the maximum). The procedure, abridged:
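Chimeric receptor-Gal4 activity was assessed in transiently transfected human HepG2 cells after 24 h exposure. Transcripts from GAL4-UAS reporters were quantified by fluorescent RT-PCR and capillary electrophoresis, with DMSO as negative control and baseline.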

Read-out in assay [16]: Monokine induced gamma interferon (MIG), CXCL9 (gene 4283)
Description: BSK_3C_MIG: BioMAP Diversity Plus: 3C Assay for Monokine induced gamma interferon (MIG) Biomarker Activity (AID 2283021). The note with it: primary human endothelial cells (HUVEC); actives raise or lower the signal. The procedure, abridged:
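Endothelial primary cells (human umbilical vein) are dosed with test chemical in the 3C system. MIG levels are measured by ELISA at 24 h and fitted in both directions relative to DMSO.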

Assay [17] is described as follows: BSK_3C_Vis: BioMAP Diversity Plus: 3C Assay for Morphology Visualization (AID 2283025).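 Also: fitted both ways so gain or loss versus DMSO counts.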 To be noted: primary human endothelial cells (HUVEC). The procedure, abridged: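 Morphology read by light microscopy serves as a background control for the multiplexed 3C assay in human umbilical vein endothelial cells, taken 24 h after dosing, with DMSO as the negative control and bidirectional curve fitting.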

Sequence of E-selectin (Homo sapiens) (P16581 whole entry, looked up): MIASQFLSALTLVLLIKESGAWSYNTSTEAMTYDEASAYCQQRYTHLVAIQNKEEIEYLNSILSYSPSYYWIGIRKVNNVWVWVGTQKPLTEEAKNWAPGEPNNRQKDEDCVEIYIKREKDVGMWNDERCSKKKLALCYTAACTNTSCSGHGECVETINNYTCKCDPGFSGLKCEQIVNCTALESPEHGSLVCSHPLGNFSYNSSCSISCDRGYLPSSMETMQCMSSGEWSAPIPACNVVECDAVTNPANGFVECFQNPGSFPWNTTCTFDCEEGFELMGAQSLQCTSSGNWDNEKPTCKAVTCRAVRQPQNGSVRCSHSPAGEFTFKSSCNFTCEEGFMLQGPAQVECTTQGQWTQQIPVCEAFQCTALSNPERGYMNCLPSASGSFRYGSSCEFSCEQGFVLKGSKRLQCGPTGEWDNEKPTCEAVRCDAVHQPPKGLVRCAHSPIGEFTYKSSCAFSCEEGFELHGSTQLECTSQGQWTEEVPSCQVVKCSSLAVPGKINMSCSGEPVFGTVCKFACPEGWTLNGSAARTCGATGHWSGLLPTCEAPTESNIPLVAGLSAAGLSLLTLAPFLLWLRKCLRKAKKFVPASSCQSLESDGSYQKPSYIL
Sequence of human Retinoid X Receptor beta (RXRb), RXRB (gene 6257) (P28702 whole entry, looked up, the tested form may be a part): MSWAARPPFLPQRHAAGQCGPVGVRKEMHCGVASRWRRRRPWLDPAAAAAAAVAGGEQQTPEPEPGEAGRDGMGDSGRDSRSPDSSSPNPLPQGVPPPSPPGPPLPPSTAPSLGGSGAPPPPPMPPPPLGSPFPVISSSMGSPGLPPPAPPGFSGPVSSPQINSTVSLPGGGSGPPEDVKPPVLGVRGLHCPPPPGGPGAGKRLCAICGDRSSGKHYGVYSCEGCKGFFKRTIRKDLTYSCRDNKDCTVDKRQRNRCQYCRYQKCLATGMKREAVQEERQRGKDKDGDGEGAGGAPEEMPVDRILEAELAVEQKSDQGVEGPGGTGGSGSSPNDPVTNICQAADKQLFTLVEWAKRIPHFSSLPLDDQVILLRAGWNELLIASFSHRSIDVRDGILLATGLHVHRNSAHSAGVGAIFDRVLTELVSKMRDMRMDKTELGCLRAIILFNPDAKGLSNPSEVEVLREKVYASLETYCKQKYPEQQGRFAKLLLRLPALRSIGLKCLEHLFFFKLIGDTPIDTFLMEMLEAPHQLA
Sequence of human Vitamin D Receptor (VDR), VDR (gene 7421) (P11473 whole entry, looked up, the tested form may be a part): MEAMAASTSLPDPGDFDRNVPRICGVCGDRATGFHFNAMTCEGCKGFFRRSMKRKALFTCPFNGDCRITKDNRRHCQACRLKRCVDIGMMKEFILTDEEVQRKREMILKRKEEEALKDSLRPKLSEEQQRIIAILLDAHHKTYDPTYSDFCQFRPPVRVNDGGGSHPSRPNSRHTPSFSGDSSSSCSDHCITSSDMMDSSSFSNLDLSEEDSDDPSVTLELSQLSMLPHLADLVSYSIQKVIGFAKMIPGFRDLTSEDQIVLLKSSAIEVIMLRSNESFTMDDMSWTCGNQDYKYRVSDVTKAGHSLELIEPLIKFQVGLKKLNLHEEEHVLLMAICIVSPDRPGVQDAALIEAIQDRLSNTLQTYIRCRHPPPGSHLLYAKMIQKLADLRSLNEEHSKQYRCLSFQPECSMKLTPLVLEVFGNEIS
Sequence of human Thyroid Receptor alpha (THRa1), THRA (gene 7067) (P10827 whole entry, looked up, the tested form may be a part): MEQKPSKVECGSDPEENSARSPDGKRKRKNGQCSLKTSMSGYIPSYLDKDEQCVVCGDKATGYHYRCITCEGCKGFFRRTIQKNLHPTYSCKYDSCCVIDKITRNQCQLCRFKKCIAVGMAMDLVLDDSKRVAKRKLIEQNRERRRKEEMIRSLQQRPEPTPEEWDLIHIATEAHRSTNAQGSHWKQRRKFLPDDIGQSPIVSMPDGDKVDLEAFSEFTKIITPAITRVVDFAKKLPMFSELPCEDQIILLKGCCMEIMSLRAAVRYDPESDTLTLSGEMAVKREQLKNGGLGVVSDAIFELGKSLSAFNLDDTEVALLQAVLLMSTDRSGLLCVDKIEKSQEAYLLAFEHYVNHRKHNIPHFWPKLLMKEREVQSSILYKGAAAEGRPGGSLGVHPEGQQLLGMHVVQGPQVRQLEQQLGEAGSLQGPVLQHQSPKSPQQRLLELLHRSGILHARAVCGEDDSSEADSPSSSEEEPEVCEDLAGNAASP
Sequence of Retinoic acid receptor RXR-alpha (Homo sapiens) (P19793 whole entry, looked up, the tested form may be a part): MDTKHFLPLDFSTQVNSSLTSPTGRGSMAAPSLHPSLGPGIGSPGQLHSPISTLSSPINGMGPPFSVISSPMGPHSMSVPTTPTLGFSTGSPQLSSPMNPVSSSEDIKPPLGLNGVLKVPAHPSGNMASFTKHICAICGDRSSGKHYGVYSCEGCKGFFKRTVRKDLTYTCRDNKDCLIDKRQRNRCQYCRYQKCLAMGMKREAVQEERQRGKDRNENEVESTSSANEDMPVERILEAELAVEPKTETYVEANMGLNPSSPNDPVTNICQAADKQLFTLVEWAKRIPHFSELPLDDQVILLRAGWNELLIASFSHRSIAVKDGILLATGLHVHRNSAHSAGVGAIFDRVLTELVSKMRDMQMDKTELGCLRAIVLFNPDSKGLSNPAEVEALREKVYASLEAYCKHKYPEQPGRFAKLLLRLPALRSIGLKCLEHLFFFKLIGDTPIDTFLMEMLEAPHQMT

On to `O=C1Cc2ccccc2N1c1c(Cl)cccc1Cl`, for which the compound was called inactive in assay [1] and in [2].

`CC(C)[C@@H]1CC[C@@H](C)C[C@H]1O`: the call in assay [1] and in [2] was inactive.

As for `Oc1ccc(Cc2ccccc2O)cc1`, the compound was classed as inactive in assay [1], in [2], in assay [3], in assay [4], in assay [5] and in [6]. Further, the outcome in assay [7], in [8], in [9], in assay [10], in assay [11] and in assay [12] was inactive. The outcome in assay [13] and in assay [14] was inactive.

For the compound `CC1COCc2cc3c(cc21)C(C)(C)C(C)C3(C)C` (stereo not drawn), the result in assay [1] and in assay [2] was inactive.

`CC(C)(O)C(=O)c1ccccc1`: the compound was called inactive in assay [1], in assay [15] and in [8].

As a reminder, the AC50 is the concentration giving half of the maximal activity seen. Turning to `Clc1ccc(Nc2nnc(Cc3ccncc3)c3ccccc23)cc1`, the outcome in [1], in assay [2], in [5], in [6], in assay [7] and in [16] was inactive. The compound was classed as inactive in assay [8], in [10], in assay [17], in assay [11], in assay [12] and in assay [13]. In assay [14], the outcome was inactive. The results for the AC50 in assay [3] and in assay [4] were 2.36 µM (active) and 1.67 µM (active), respectively.

`CCc1cccc(CC)c1N(COC)C(=O)CS(=O)(=O)O`: the result in assay [1] and in assay [2] was inactive.

`NNc1nc(-c2ccc([N+](=O)[O-])cc2)cs1`: the compound was classed as inactive in assay [1]. The AC50 in assay [2] is 48.5 µM (active).

Regarding `Cc1cc(=O)oc2cc(O)ccc12`, the compound was classed as inactive in [1], in assay [15], in assay [2] and in assay [8].

As to `CC(=O)Nc1ccc(S(N)(=O)=O)cc1`, the compound was called inactive in assay [1], in assay [15] and in assay [8].

Regarding `CCCCCCCCCCCC[N+](C)(C)Cc1ccccc1`, the compound was classed as inactive in assay [1] and in assay [2].

`C=CC(C)(CCC=C(C)C)OC(C)=O` (stereo not drawn): the compound was classed as inactive in assay [1], in assay [15], in [4], in assay [7], in assay [10] and in [12]. Also, in assay [13], the outcome was inactive. The half-maximal activity concentration (AC50) is 32.1 µM (active) in [3]; 35.2 µM (active) in assay [5]; 27 µM (active) in assay [6]; 28.9 µM (active) in [9]; 37.4 µM (active) in assay [17]; 34.2 µM (active) in [11]. Also, the half-maximal activity concentration (AC50) in assay [14] was 28.9 µM (active).

As for `O=C(O)C(F)(F)OC(F)(F)C(F)(F)OC(F)(F)C(F)(F)OC(F)(F)C(F)(F)C(F)(F)C(F)(F)F`, the compound was called inactive in [1], in [2], in assay [8] and in assay [13]. The AC50 in assay [3] is 49.6 µM (active) and 49 µM (active); in assay [4] it was 6.32 µM (active) and 6.18 µM (active); in [5], 44.8 µM (active) and 46.6 µM (active); in assay [6] it was 42.4 µM (active) and 40.5 µM (active); in [7], 36.6 µM (active) and 23.5 µM (active); in assay [9], 26.1 µM (active) and 24 µM (active). Further, the AC50 is 5.81 µM (active) and 5.41 µM (active) in assay [10]; 47.9 µM (active) and 52.7 µM (active) in assay [11]; 7.88 µM (active) and 7.84 µM (active) in [12]; 52 µM (active) in assay [13]; 43.5 µM (active) and 43.6 µM (active) in [14].

For the compound `O=CC(F)(F)C(F)(F)C(F)(F)C(F)F`, the call in [1], in assay [15], in assay [2] and in assay [8] was inactive.

As to `Cc1ccc(S(=O)(=O)O)cc1`, the call in assay [1], in assay [15], in assay [2] and in assay [8] was inactive.
